The record followed here is PubChem BioAssay (Tox21).

SMILES strings stand for the structures. Records with an inconclusive call do not appear. Active and inactive are the calls of the source. Unless noted, calls come from the whole dose curve.

Assay [1] concerns the target Gonadotropin-releasing hormone receptor (Homo sapiens) (UniProt P30968). Description: Human gonadotropin-releasing hormone receptor (GnRHR) small molecule agonists, calcium flux assay in GnRHR-HEK293 cells (AID 1920063). Note: nearly all actives have a fitted effect of over 35% in size. An outline of the steps:
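Tox21-format agonist screen using human GnRHR-expressing HEK293 cells and a fluorescent calcium dye; kinetic 3-min fluorescence reading after compound addition, 15-point concentration series run in triplicate.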

In assay [2] the target is KiSS-1 receptor (Homo sapiens) (UniProt Q969F8). Put plainly: Human kisspeptin (KISS1R) small molecule agonists, calcium flux assay in KISS1R-HEK293 cells (AID 1920064; active = well fitted activation curve with a large enough effect in the repeat runs). In a few lines: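 Intracellular calcium mobilization in KISS1R-HEK293 cells was recorded by fluorescence (Ex/Em 480/540) for 3 min following compound addition to cells pre-loaded 1 h with calcium dye.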
Chain of KiSS-1 receptor (Homo sapiens) (Q969F8 whole entry, looked up): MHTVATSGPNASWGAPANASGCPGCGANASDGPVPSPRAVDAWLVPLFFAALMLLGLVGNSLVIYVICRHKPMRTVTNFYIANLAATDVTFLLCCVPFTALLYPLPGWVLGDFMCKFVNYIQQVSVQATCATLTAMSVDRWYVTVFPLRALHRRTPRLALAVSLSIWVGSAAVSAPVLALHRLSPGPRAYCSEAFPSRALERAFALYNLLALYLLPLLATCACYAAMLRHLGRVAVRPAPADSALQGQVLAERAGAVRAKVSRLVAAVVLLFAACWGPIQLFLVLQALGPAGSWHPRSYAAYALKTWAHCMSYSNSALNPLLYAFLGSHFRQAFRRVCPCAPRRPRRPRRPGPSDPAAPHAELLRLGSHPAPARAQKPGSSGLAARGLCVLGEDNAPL
(Calcium flux is commonly read through the fluorescence of an indicator in the cells.)

A short description of assay [3]: G protein-coupled receptor (GPCR) small molecule agonists, calcium flux assay: HEK293 wild type cell line counter screen (AID 1920065). An outline of the steps:
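In this agonist-mode screen, ATP is the positive control and DMSO the vehicle. Cells grow 18 h before a 1 h dye incubation at 37 C; signal is taken at Ex/Em 480/540 over 3 min.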

Assay [4] in a line: p53 small molecule agonists, cell-based qHTS assay with human liver microsomes: qHTS cell viability counter screen (AID 1963579). Note: nearly all actives have a fitted effect of over 45% in size. An outline of the steps: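 Tox21 library compounds, delivered from DMSO stocks, were tested on p53RE-bla cells together with 0.5 mg/mL human liver microsomes and 0.5 mg/mL NADPH (final) over 16 h at 37 C; CellTiter-Glo luminescence served as the cytotoxicity measure.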

Assay [5] is described as follows: p53 small molecule agonists, cell-based qHTS assay with rat liver microsomes: qHTS cell viability counter screen (AID 1963580). Note: nearly all actives have a fitted effect of over 45% in size. Note: potency is the fitted concentration of half-maximal effect. An outline of the steps:
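p53RE-bla HCT-116 cells were exposed 16 h at 37 C to compounds with rat liver microsomes (0.5 mg/mL) and NADPH (0.5 mg/mL). Viability was measured in the same wells as ATP content by CellTiter-Glo luminescence.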
Background: qHTS replaces the single test concentration by a dilution series.

A short description of assay [6]: p53 small molecule agonists, cell-based qHTS assay: qHTS cell viability counter screen (AID 1963581). Note: nearly all actives have a fitted effect of over 45% in size. In a few lines: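 Compounds are pinned onto HCT-116 p53RE-bla cells and left 16 h at 37 C. Following the reporter FRET read, ATP is quantified by CellTiter-Glo luminescence after 30 min at room temperature.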
Assay [7] concerns the target 5-hydroxytryptamine receptor 2A (Homo sapiens) (UniProt P28223). Description: 5-hydroxytryptamine receptor 2A (HTR2A) small molecule antagonists, cell-based qHTS assay (AID 1963586). Note: nearly all actives have a fitted effect of over 45% in size. An outline of the steps:
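Antagonist-mode intracellular calcium assay: DOI (4 nM) added after 5 min compound pre-incubation at room temperature to dye-loaded HTR2A-CHO cells. Fluorescence followed for 3 min, sampled every second.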

Assay [8] has the same target. Put plainly: 5-hydroxytryptamine receptor 2A (HTR2A) small molecule agonists, cell-based qHTS assay (AID 1963587). Note: nearly all actives have a fitted effect of over 30% in size. In a few lines:
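CHO cells stably expressing human HTR2A, plated 18 h, loaded with calcium dye 1 h at 37 C. Agonist mode: compounds added and intracellular calcium fluorescence recorded kinetically for 2 min at 1 sec intervals.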

Assay [9] deals with Muscarinic acetylcholine receptor M1 (Homo sapiens) (UniProt P11229). Put plainly: Cholinergic receptor muscarinic 1 (CHRM1) small molecule antagonists, cell-based qHTS assay (AID 1963588). Note: nearly all actives have a fitted effect of over 40% in size. Note: potency is the fitted concentration of half-maximal effect. In a few lines:
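CHRM1-CHO calcium-flux assay, antagonist mode. Cells were seeded 18 h, dye-loaded 1 h at 37 C and given compound for 5 min at RT, then acetylcholine was added at 50nM. FDSS fluorescence was read 3 min; 15 concentrations, three runs.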

For assay [10] the target is unchanged. Put plainly: Cholinergic receptor muscarinic 1 (CHRM1) small molecule agonists, cell-based qHTS assay (AID 1963589). Note: nearly all actives have a fitted effect of over 35% in size. An outline of the steps:
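Stable CHRM1-CHO cells (human receptor) were incubated 18 h, dye-loaded for 1 h at 37 C and exposed to test compounds for agonist activity, with calcium-dependent fluorescence followed kinetically.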

Assay [11] in a line: cAMP Responsive Elements (CRE) small molecule agonists, cell-based qHTS assay (AID 1963590). An outline of the steps:
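FRET-based beta-lactamase readout (LiveBLAzer B/G, 2 h RT) quantified CRE activation in HEK 293T CRE-bla cells after 3 h treatment with DMSO-dissolved compounds.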

Assay [12] deals with Beta-2 adrenergic receptor (Homo sapiens) (UniProt P07550). Put plainly: Adrenergic beta2 receptor (ADRB2) small molecule antagonists, cell-based qHTS assay (AID 1963592). Note: nearly all actives have a fitted effect of over 50% in size. Note: potency is the fitted concentration of half-maximal effect. In a few lines: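 Cells (CHO, stable ADRB2 overexpression) incubated 18-20hr at 37C; compounds added from DMSO; agonist mix (1nM isoproterenol, 100uM IBMX, 25uM Ro-20-1724) added; 0.5hr RT; d2-cAMP and anti-cAMP-cryptate added; 1hr RT; 665/615 nm read.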
Chain of Beta-2 adrenergic receptor (Homo sapiens) (P07550 whole entry, looked up): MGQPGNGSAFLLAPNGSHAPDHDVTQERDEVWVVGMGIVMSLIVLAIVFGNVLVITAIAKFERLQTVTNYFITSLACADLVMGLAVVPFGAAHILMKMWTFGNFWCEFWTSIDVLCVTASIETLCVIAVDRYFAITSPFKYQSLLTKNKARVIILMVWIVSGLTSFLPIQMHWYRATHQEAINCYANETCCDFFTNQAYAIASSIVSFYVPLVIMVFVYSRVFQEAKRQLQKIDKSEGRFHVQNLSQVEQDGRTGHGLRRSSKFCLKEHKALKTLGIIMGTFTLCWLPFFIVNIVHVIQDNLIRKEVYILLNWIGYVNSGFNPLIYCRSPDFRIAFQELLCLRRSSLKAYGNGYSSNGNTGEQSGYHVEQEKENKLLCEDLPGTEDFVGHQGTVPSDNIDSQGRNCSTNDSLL

Assay [13] has the same target. Put plainly: Adrenergic beta2 receptor (ADRB2) small molecule agonists, cell-based qHTS assay (AID 1963593).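 Note: CHO cells stably overexpressing human ADRB2.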 In a few lines:
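CHO cells stably over-expressing ADRB2 were plated overnight at 37C, then dosed with compounds plus a stimulation mix containing 100uM IBMX and 25uM Ro-20-1724 for 0.5hr at room temperature. cAMP was measured by HTRF competition, 1hr.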

Assay [14] concerns the target D(2) dopamine receptor (Homo sapiens) (UniProt P14416). Put plainly: Dopamine D2 receptor (DRD2) small molecule agonists, cell-based qHTS assay (AID 1963594). Note: nearly all actives have a fitted effect of over 35% in size. An outline of the steps:
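HEK293 cells stably expressing human DRD2, pre-treated with PDE inhibitor Ro20-1724 (0.1 mM final) and compound 10 min at room temperature, then stimulated with NKH477 (200nM […]) for 30 min. cAMP read by HTRF (665/620 nm).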

Assay [15] shares this target. Description: Dopamine D2 receptor (DRD2) small molecule antagonists, cell-based qHTS assay (AID 1963595; active = well fitted inhibition curve with a large enough effect in the signal ratio in the repeat runs, with a control signal flat; the % refers to the signal ratio). An outline of the steps: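 Readout: HTRF cAMP, cAMP-d2 competing with cellular cAMP for anti-cAMP cryptate, read after 1 h. Cells: DRD2-HEK293. Conditions: 0.1 mM Ro20-1724, 12 nM quinpirole, 200 nM NKH477, 30 min RT.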
A short description of assay [16]: p53 small molecule agonists, cell-based qHTS assay with rat liver microsomes (AID 1963578). In a few lines: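 Each plate received p53RE-bla cells, then compound, then rat liver microsomes and NADPH (both 0.5 mg/mL final). Plates were held 16 h at 37 C, and beta-lactamase activity was detected with LiveBLAzer over 2 h.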
Assay [17] can be described thus: p53 small molecule agonists, cell-based qHTS assay (AID 1963582; active = well fitted activation curve with a large enough effect in the signal ratio in the repeat runs, not every such curve was filed as active; the % refers to the signal ratio). An outline of the steps:
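Agonist activity was scored from beta-lactamase FRET fluorescence in p53RE-bla cells treated 16 h at 37 C with compounds in DMSO, substrate incubation being 2 h at room temperature.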

Assay [18] in a line: cAMP Responsive Elements (CRE) small molecule antagonists, cell-based qHTS assay (AID 1963591; active = well fitted inhibition curve with a large enough effect in the signal ratio in the repeat runs, not every such curve was filed as active; the % refers to the signal ratio; note: potency is the fitted concentration of half-maximal effect). In a few lines: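 qHTS in CRE-bla HEK 293T cells: compound in DMSO, then 0.25 uM NKH477 (final), 3 h at 37 °C/5% CO2; beta-lactamase FRET read-out after 2 h substrate incubation.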
Assay [19] can be described thus: p53 small molecule agonists, cell-based qHTS assay with human liver microsomes (AID 1963577).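 Note: p53 response element beta-lactamase reporter cells with liver microsomes plus NADPH.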 An outline of the steps: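 Metabolically competent format: test substances, human liver microsomes and NADPH (both 0.5 mg/mL final) incubated with p53RE-bla cells 16 h at 37 C. Beta-lactamase reporter signal then quantified by fluorescence.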

Chain of Muscarinic acetylcholine receptor M1 (Homo sapiens) (P11229 whole entry, looked up): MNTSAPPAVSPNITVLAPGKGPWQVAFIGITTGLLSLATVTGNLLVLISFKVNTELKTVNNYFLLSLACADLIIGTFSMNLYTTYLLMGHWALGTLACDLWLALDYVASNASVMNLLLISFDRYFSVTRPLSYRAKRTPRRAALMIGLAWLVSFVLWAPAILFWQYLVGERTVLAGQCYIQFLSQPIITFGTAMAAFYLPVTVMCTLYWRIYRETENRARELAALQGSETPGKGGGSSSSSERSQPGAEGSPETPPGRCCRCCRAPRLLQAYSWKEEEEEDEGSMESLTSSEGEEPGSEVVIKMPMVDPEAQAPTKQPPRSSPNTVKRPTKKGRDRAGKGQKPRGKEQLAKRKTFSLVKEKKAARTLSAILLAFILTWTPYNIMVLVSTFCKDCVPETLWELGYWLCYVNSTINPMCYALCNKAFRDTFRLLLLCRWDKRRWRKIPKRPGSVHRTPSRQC
Chain of D(2) dopamine receptor (Homo sapiens) (P14416 whole entry, looked up): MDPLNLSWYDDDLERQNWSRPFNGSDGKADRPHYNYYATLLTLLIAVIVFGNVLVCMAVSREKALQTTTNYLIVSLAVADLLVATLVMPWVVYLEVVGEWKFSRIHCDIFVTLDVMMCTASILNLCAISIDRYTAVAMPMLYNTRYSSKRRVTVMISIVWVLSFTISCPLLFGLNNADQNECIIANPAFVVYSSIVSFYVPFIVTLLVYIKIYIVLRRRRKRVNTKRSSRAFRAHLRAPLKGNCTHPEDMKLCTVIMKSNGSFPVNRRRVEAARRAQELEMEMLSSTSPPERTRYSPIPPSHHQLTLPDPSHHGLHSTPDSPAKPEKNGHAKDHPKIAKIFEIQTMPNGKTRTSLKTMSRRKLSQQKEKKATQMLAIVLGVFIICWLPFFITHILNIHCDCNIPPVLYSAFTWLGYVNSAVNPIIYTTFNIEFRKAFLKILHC
Chain of Gonadotropin-releasing hormone receptor (Homo sapiens) (P30968 whole entry, looked up): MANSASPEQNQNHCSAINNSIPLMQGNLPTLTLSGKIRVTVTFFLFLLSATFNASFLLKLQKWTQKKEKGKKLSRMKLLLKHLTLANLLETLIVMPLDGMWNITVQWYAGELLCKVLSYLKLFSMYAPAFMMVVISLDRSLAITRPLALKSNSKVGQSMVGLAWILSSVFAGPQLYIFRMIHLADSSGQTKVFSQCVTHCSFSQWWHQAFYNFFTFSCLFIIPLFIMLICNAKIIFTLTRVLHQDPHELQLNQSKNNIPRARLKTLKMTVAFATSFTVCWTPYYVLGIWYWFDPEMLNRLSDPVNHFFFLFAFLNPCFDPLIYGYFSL
Chain of 5-hydroxytryptamine receptor 2A (Homo sapiens) (P28223 whole entry, looked up): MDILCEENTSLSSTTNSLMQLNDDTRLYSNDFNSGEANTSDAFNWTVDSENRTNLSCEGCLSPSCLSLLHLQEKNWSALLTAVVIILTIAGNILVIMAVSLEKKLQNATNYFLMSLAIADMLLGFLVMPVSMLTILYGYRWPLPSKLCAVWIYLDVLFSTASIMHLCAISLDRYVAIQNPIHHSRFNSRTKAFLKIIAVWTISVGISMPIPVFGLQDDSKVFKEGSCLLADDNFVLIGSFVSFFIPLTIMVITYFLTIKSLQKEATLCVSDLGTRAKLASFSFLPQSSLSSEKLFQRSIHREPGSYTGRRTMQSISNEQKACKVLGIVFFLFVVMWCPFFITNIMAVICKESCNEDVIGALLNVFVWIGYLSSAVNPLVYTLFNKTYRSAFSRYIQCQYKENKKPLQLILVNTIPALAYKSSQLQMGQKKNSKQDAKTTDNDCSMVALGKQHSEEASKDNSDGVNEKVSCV

Take `CCCC[N+](C)(CCCC)CCCC`: the Potency entry in assay [1], in [2], in [3], in [4], in [5] and in assay [6] was “inactive” in each case. The Potency result in [7], in assay [8], in assay [9], in [10], in assay [11] and in assay [12] was “inactive” throughout. Besides, the Potency result in assay [13], in [14] and in [15] was “inactive” throughout.

Turning to `CC(C)n1nc(-c2cc3cc(O)ccc3[nH]2)c2c(N)ncnc21`, the Potency result in assay [1], in [2], in assay [3], in assay [16], in assay [4] and in assay [6] was “inactive” each time. The Potency entry in assay [17], in [7], in assay [8], in assay [9], in assay [10] and in assay [12] was “inactive” throughout. The Potency result in assay [13], in assay [14] and in assay [15] was “inactive” each time.

As to `CCOC(=O)CC(=O)c1ccccc1`, the Potency entry in assay [1], in assay [2], in assay [3], in assay [4], in assay [5] and in assay [6] was “inactive” throughout. The Potency entry in [7], in assay [8], in [9], in assay [10], in [11] and in assay [12] was “inactive” throughout. The Potency result in assay [14] and in [15] was “inactive” each time.

In the case of `c1ccc(C(O[C@@H]2CCCN(CCc3ccc4c(c3)OCO4)C2)c2ccccc2)cc1`, the Potency entry in assay [1], in assay [2], in [3], in [16], in assay [4] and in assay [6] was “inactive” in each case. Moreover, the Potency entry in assay [10], in assay [14] and in [15] was “inactive” each time. The Potency was 0.119 µM (active) in assay [9] and 48.6 µM (active) in assay [12].

For the compound `CC(C)c1nnc2ccc(-c3ocnc3-c3cc(F)ccc3F)cn12`, the Potency result in assay [1], in assay [2], in assay [3], in assay [6], in assay [17] and in [7] was “inactive” each time. Also, the Potency result in [8], in [10], in [12], in assay [14] and in assay [15] was “inactive” each time.

In the case of `O=C1N=C(O)CN1/N=C/c1ccc(-c2ccc([N+](=O)[O-])cc2)o1`, the Potency entry in [1], in assay [2], in assay [3], in assay [4], in [6] and in assay [7] was “inactive” each time. In addition, the Potency entry in [8], in [9], in [10] and in assay [14] was “inactive” in each case.

Consider `O=C1c2c(O)ccc(O)c2C(=O)c2c(NCCNCCO)ccc(NCCNCCO)c21`, for which the Potency entry in [1], in assay [2], in [3] and in assay [11] was “inactive” in each case. In addition, in [5], the Potency was 19.9 µM (active).

In the case of `O=C(c1ccccc1)c1ccccc1`, the Potency result in assay [1], in assay [2], in assay [3], in [6], in assay [17] and in assay [7] was “inactive” each time. Besides, the Potency entry in assay [8], in [9], in assay [10], in [11], in assay [18] and in assay [13] was “inactive” each time. Moreover, the Potency entry in assay [14] and in [15] was “inactive” throughout.

In the case of `CCOC(=O)c1nc(C(Cl)(Cl)Cl)n(-c2ccc(Cl)cc2Cl)n1`, the Potency entry in assay [1], in [2], in assay [3], in [4], in assay [5] and in [7] was “inactive” in each case. In addition, the Potency result in assay [8], in [14] and in [15] was “inactive” in each case. The Potency in [18] is 61.1 µM (active).

For the compound `CCC1OCC(COc2ccc(Oc3ccccc3)cc2)O1` (stereo unspecified), the Potency entry in assay [1], in assay [2], in assay [3], in [19], in assay [16] and in assay [17] was “inactive” in each case. Further, the Potency result in [7], in assay [8], in [9], in [10], in assay [11] and in [18] was “inactive” throughout. The Potency entry in assay [12], in assay [13], in [14] and in assay [15] was “inactive” throughout.
